Assay outcomes: PubChem BioAssay, Broad Institute
TcdB inh: TcdB glycohydrolase inhibitors, primary screen, biochemical, single point, plate reader; Toxin B (Clostridioides difficile), P18177; TcdB glycohydrolase enzymatic assay; inhibition, % at 9.99 µM; actives 0.24% (n = 350,000); in the data active means inhibition above about 10%
Y pestis TopoI: Yersinia pestis topoisomerase I inhibitors, primary screen, biochemical, cleavage product accumulation, plate reader, single point | Y. pestis Topo-I cleavage product accumulation | actives 0.064% (n = 360,000) | activity, % at 10 µM; in the data active means activity above about 50%, passing the limit was not always enough; inconclusive means no clear call, values can overlap the other calls
PrP 5UTR inh: inhibition of PrP 5' UTR reporter expression; cell-based PrP 5' UTR mRNA reporter, plate reader; inhibition, % (concentration not given with the values); actives 0.35% (n = 340,000); in the data active means inhibition above about 52%; further: 0 = median of the neutral control wells
BioA inh-1: M. tuberculosis BioA enzyme inhibitors, primary screen, biochemical, plate reader, single point, HTS. purified M. tuberculosis BioA enzyme. 7,8-diaminopelargonic acid synthase BioA (Mycobacterium tuberculosis). AID 602481, 2012. actives 0.096% (n = 360,000). inhibition, % at 9.99 µM; in the data active means inhibition above about 40%; inconclusive means no clear call, values can overlap the other calls
PrP UTR cherry: prion 5' UTR mRNA inhibition, cherry-pick retest; shares compounds with PrP 5UTR inh; cell-based prion protein 5' UTR reporter, plate reader; inhibition, % at 2.5 µM; actives 48% (n = 1,100); AID 504592, 2011; in the data active means inhibition above about 54%; inconclusive means no clear call, values can overlap the other calls
BioA inh-2: Mtb BioA enzyme inhibitors, dose response, biochemical, plate reader, cherry-pick samples, set 03 | shares compounds with BioA inh-1 | purified BioA enzyme | max activity, % | 310 tested, under 10 active;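 further: top concentration of the dilution series was 10 µM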
HepG2 cytotox: cytotoxicity in HepG2 cells, dose response, cytotoxicity control, cell-based, plate reader, cherry-pick, two tests; shares compounds with BioA inh-1; max activity, %; 310 tested, under 10 active
3T3 cytotox 5: cytotoxicity in NIH3T3 fibroblasts, dose response, cytotoxicity control, cell-based, plate reader, cherry-pick, two tests; shares compounds with BioA inh-1; 310 tested, under 10 active; activity change, negative = cytotoxicity, % at 26 µM
Starred values were filed as active, the others as inactive; i = inactive; u = inconclusive; x = no result given. Sampled rows, rich in hits. Any-hit rate of the full collection: about 0.57%. Unless noted, how the calls were made is not given here.

SMILES	TcdB inh	Y pestis TopoI	PrP 5UTR inh	BioA inh-1	BioA inh-2	HepG2 cytotox	3T3 cytotox 5	others
C[C@H]1CN([C@@H](C)CO)S(=O)(=O)c2ccc(C#CC3CC3)cc2O[C@H]1CN(C)Cc1ccccc1F	1	x	x	-1	x	x	x
Cc1ccc2nc(-c3ccc4c(c3)OCCO4)cn2c1	26*	0	89*	1	x	x	x	PrP UTR cherry=79*
COC/C=C/C1=CC(=O)C[C@H](c2ccc3c(c2)OCO3)C1	1	8	6	7	x	x	x
CCNC(=O)[C@H]1[C@H](CO)[C@H]2Cn3c(ccc(-c4cccc(F)c4)c3=O)[C@H]2N1C(=O)Cc1cccnc1	-2	x	x	42*	-5	i	0
COc1cccc(C(=O)OCCN2C(=O)c3ccccc3C2=O)c1OC	x	4	-17	0	x	x	x
O=C(C1CCOCC1)N1CC(=O)N2[C@@H](CO)[C@H](c3ccc(C#Cc4cccc(F)c4)cc3)[C@@H]2C1	1	x	x	x	x	x	x
COc1ccccc1NCC(=O)c1ccc(C)c(C)c1	1	-3	-19	-1	x	x	x
CC(C)CC#Cc1ccc2c(c1)O[C@H](CN(C)C(=O)c1cccc(F)c1)[C@H](C)CN([C@H](C)CO)S2(=O)=O	1	x	x	-2	x	x	x
COc1cccc(C(=O)Nc2ccc3c(c2)C(=O)N(C)[C@H]2CC[C@H](CC(=O)NCC4CC4)O[C@@H]2CO3)c1	-1	x	x	8	x	x	x
O=C(Cc1ccccc1)N1CC[C@@H]2[C@H](CO)Nc3ccc(Br)cc3[C@@H]21	0	x	x	44*	5	i	-10
O=C(CSc1nc2c(c(=O)n1-c1ccccc1)SCC2)N1CCN(c2ccccc2)CC1	1	33	-3	47*	-2	-9	-5
Cn1cccc1/C=C(/C#N)c1ccc(F)cc1	0	-2	80*	3	x	x	x	PrP UTR cherry=-20
CCC1CN2CCc3cc(OC)c(OC)cc3C2CC1CC1NCCc2c1[nH]c1ccc(O)cc21 (stereo unspecified)	4	-19	82*	x	x	x	x	PrP UTR cherry=87*
Cc1cccc(-n2ncc3c(N(C)C4CCCCC4)ncnc32)c1	1	7	78*	0	x	x	x	PrP UTR cherry=69*
C[C@H]1CCC[C@@H](O)CCC/C=C/c2cc(O)cc(O)c2C(=O)O1	x	-5	3	0	x	x	x
O=C(Nc1ccc(-c2nc3ccccc3o2)cc1)C1CCCO1 (stereo unspecified)	x	11	-111	-1	x	x	x
C[C@@H]1CN([C@H](C)CO)C(=O)c2cc(NC(=O)Nc3ccc(C(F)(F)F)cc3)ccc2O[C@@H](C)CCCCO[C@H]1CN(C)C(=O)c1ccccc1	1	x	x	0	x	x	x
CC(C)Cn1c(-c2cccc(S(=O)(=O)N3CCOCC3)c2)n[nH]c1=S	1	0	77*	-1	x	x	x	PrP UTR cherry=-18
COc1ccccc1-c1cnc2c(c1)C(=O)N([C@@H](C)CO)C[C@@H](C)[C@H](CN(C)CC1CCOCC1)O2	-2	x	x	1	x	x	x
CC(C)NC(=O)N(C)C[C@@H]1OCCCC[C@@H](C)Oc2ccc(NS(=O)(=O)c3ccccc3)cc2C(=O)N([C@H](C)CO)C[C@H]1C	0	x	x	-1	x	x	x
C=C1C(=O)O[C@@H]2C[C@@H](C)[C@@H]3C=CC(=O)[C@@]3(C)[C@@H](OC(=O)CC(=O)O[C@H]3[C@@H]4C(=C)C(=O)O[C@@H]4C[C@@H](C)[C@@H]4C=CC(=O)[C@]43C)[C@H]12	0	4	95*	-1	x	x	x	PrP UTR cherry=98*
O=C(Cc1ccccc1)N1CC(=O)N2[C@H](CO)[C@H](c3ccc(C#Cc4ccccc4)cc3)[C@@H]2C1	-3	x	x	x	x	x	x
O=C(C[C@@H]1C[C@@H]2c3cc(NC(=O)c4cccnc4)ccc3O[C@@H]2[C@@H](CO)O1)NCc1cccnc1	0	x	x	41*	-7	i	-5
CCCS(=O)(=O)N1CCCC(C(=O)NC2CCCC(C)C2C)C1 (stereo unspecified)	x	-3	86*	-1	x	x	x	PrP UTR cherry=-13
O=C(CSc1nncs1)N1c2ccccc2Sc2ccccc21	x	-4	-2	44*	-2	-12	-3
SMILES	TcdB inh	Y pestis TopoI	PrP 5UTR inh	BioA inh-1	BioA inh-2	HepG2 cytotox	3T3 cytotox 5	others
C[C@@H]1CN([C@H](C)CO)C(=O)c2cc(NC(=O)Nc3cccc4ccccc34)ccc2O[C@H]1CN(C)Cc1ccc(Cl)c(Cl)c1	0	x	x	-2	x	x	x
O=C(COC(=O)C1CCN(c2ccc(C(F)(F)F)cn2)CC1)c1ccc(Cl)cc1	0	30	-19	x	x	x	x
O=C(N[C@@H]1CC[C@H](CCNS(=O)(=O)c2ccc(F)cc2)O[C@@H]1CO)C1CCOCC1	-1	x	x	1	x	x	x
C[C@@H]1CN([C@H](C)CO)C(=O)c2cc(C#CC3CCCCC3)cnc2O[C@@H]1CN(C)Cc1cncnc1	-8	x	x	0	x	x	x
CC(C)CC(NC(=O)C1CCCN1C(=O)CNC(=O)OCc1ccccc1)C(=O)O (stereo unspecified)	2	-5	13	0	x	x	x
COc1ccccc1S(=O)(=O)N1CC[C@H]2[C@H](CO)Nc3ccc(-c4ccccc4)cc3[C@H]21	0	x	x	10	x	x	x
O=C(C1CCOCC1)N1CC[C@@H]2[C@H](CO)Nc3ccc(Br)cc3[C@@H]21	-3	x	x	72*	9	i	1
O=C1CCCc2c1cc(C(=O)NCc1ccco1)c(=O)n2-c1ccc(Cl)cc1	x	4	-31	50*	3	21	2
COc1ccccc1OCCn1cc(/C=C(\C#N)C(=O)NCc2ccco2)c2ccccc21	x	13	-4	-1	x	x	x
CCOc1ccc(-n2c(SCC(N)=O)nc3c(c2=O)SCC3)cc1	x	2	-7	41*	-7	9	7
c1ccc(-c2cn3nc4c(nc3n2)CCCC4)cc1	x	-7	67*	x	x	x	x	PrP UTR cherry=37
O=C(C1CCOCC1)N1CC[C@@H]2[C@H]1c1cc(Br)ccc1N[C@@H]2CO	2	x	x	74*	2	i	0
C[C@@H]1CN([C@@H](C)CO)C(=O)c2cccc(NC(=O)c3cnccn3)c2O[C@H]1CN(C)Cc1ccc(Cl)c(Cl)c1	0	x	x	1	x	x	x
CCCCN(C=O)c1c(CC)nc2ccc(C(=O)NCc3cccs3)cn12	1	3	x	1	x	x	x
CC(=O)c1ccc(C(=O)N2CCCC(C(=O)c3ccc(Cl)cc3)C2)s1 (stereo unspecified)	1	13	-14	49*	-6	7	-2
